# Measurements published in PubChem BioAssay.
# Activity calls are given as the source filed them.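 The calls were made as follows, unless noted: active = inhibition above 50%; inactive = the rest.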
# Assay: antimalarial activity against Dd2 strain (AID 2302;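 active = growth inhibition above 50% at the single 2 µM test dose, taken to imply half-maximal potency below 2 µM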;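 also: 0% = DMSO untreated growth and 100% = chloroquine plus artemisinin killed control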)
# Details: P. falciparum Dd2 in RBCs, LDH growth readout, 72 h; at 2 µM; stronger effect = higher value
row,SMILES,growth inhibition
1,O=C1C(=Cc2cc(Cc3ccccc3)ccc2O)SC(=S)N1Cc1ccccc1,53% (active)
2,CN(Cc1ccc(NC(=O)CCC2CCN(C(=O)/C=C/c3ccc(Cl)c(Cl)c3)CC2)cc1)C1CCOCC1,2% (inactive)
3,CC(C)(C)NCC(O)COc1ccc(Cl)cc1C1=NNC(=O)CC1 (stereo not given),-1% (inactive)
4,CCc1nc2c(cnn2CC)c(NC2CCOCC2)c1CNC(=O)c1ccoc1C,87% (active)
5,CN1CCCC1CCNCc1ccc(-c2ccc(CNCCc3ccccc3)cn2)cc1 (stereo not given),99% (active)
6,COc1ccc([N+](=O)[O-])cc1N(Cc1ccccc1-c1ccccc1)S(=O)(=O)c1ccc(C(F)(F)F)cc1,66% (active)
7,Cc1cc(Br)cnc1CCCCN=C1NC(=O)CN1C,26% (inactive)
8,CS(=O)(=O)Nc1ccc2c(C3CCN(CCC4CCN(C(=O)/C=C/c5ccc(Cl)c(Cl)c5)CC4)CC3)c[nH]c2c1,63% (active)
9,O=C(NC1CC1)c1ccc(Cn2c(SCc3cccc([N+](=O)[O-])c3)nc3ccccc3c2=O)cc1,65% (active)
10,CN1CCN(c2ccc3nc(-c4ccc5nc(-c6ccc(O)cc6)[nH]c5c4)[nH]c3c2)CC1,100% (active)
11,Cc1nc(-c2cccc(Nc3nccc(NCC(O)c4cccc(F)c4)n3)c2)cs1 (stereo not given),59% (active)
12,Cc1ccc(C2(C)CN(CCCOc3cccc(-c4ccc(C(=O)NC(C)C)cc4)c3)CCO2)cc1 (stereo not given),89% (active)
13,COc1cc2c(cc1OC)CC(NCCCCCCNCCc1ccc(Cl)cc1)CC2 (stereo not given),-1% (inactive)
14,CCOc1ccc(N2CCN(CCCCNC(=O)c3ccc(NC(=O)c4ccc(Cl)cc4)cc3)CC2)c(OCC)c1,65% (active)
15,CC(C)CCN(Cc1cncn1Cc1cccc(C(F)(F)F)c1)C(=O)c1cncc(-c2ccccc2)c1,4% (inactive)
16,CCC1N=C(N)N=C(N)N1OCCCOc1c(Cl)cc(Cl)cc1Cl (stereo not given),96% (active)
17,COc1cc(NC(=O)c2sc(-c3ccc(Cl)cc3)cc2NC(=O)c2ccncc2)ccc1OCCN1CCCC1,100% (active)
18,COc1ccc(-c2cccc(NC(=O)c3cccc(C#N)c3)c2)cc1CN1CCNCC1,15% (inactive)
19,O=C(Nc1ccccc1)c1cnc[nH]1,-1% (inactive)
20,CC(C)NC[C@@H](O)[C@H](Cc1ccccc1)NC(=O)c1cc2c3c(c1)c(C(C)C)cn3CCS(=O)(=O)N2C,99% (active)

row,SMILES,growth inhibition
1,CNc1ccc(CNCc2ccc(-c3ccc(-c4nc5ccc(F)cc5[nH]4)cc3)cc2)cc1,95% (active)
2,CN(C)c1ccc(N2C(N)=NC(N)=NC23CCCC3)cc1,0% (inactive)
3,Cc1cc(-c2cnc(N)c(-c3ccc(N4CCN(C)CC4)nc3)c2)cc(C)c1O,33% (inactive)
4,CCCCCCCN(Cc1ccc(OC(C)(C)C(=O)OCC)cc1)C(=O)Nc1ccccc1OC(F)(F)F,68% (active)
5,Cc1cccc2[nH]c(-c3ccc(-c4ccc(CN5CCN(CCO)CC5)cc4)cc3)nc12,97% (active)
6,Cc1cccc2[nH]c(-c3ccc(-c4ccc(CN5CCN(c6ccc(C#N)cn6)CC5)cc4)s3)nc12,44% (inactive)
7,Cc1cccc2[nH]c(-c3ccc(-c4cccc(NC(=O)c5cncn5C)c4)s3)nc12,16% (inactive)
8,c1ccc(COc2ccnc(NCCCOc3cccc(CN4CCCCC4)c3)c2)cc1,51% (active)
9,CCc1sc(-c2ccc(C(C)(C)C)cc2)nc1C(=O)NCCCN1CCCC1=O,69% (active)
10,COc1cccc(-c2ccc(NC(=O)C3CCCN(Cc4cccc(OC)c4O)C3)cc2)c1 (stereo not given),78% (active)
11,COc1ccc(C2CC(c3ccccc3O)=NN2C(=O)c2ccco2)cc1OC (stereo not given),68% (active)
12,CC(C)=C(C(=O)OCc1ccccc1)N1C(=O)[C@@H](NC(c2ccccc2)(c2ccccc2)c2ccccc2)[C@H]1[S@@](=O)CC(=O)OC(C)(C)C,78% (active)
13,CC(C)CNC(=O)c1cncc(-c2cccc(CNC3Cc4ccccc4C3)c2)c1,19% (inactive)
14,O=C(/C=C/c1ccc(Cl)c(Cl)c1)NCCCCCN1CCC(NC(=O)Nc2ccc(F)cc2F)CC1,23% (inactive)
15,C[C@@H]1CN(c2ccc3occ(C(=O)Nc4ccc(-c5ccncc5)c(Cl)c4)c3c2)C[C@H](C)N1C,96% (active)
16,CCNc1cc(C(=O)N[C@@H](Cc2ccccc2)[C@H](O)CN[C@H]2C[C@@H]3CC[C@H]2C3)cc(N2CCCCS2(=O)=O)c1,73% (active)
17,Cc1ccc2c(c1)nc(N)n2C[C@H](O)c1ccccc1,74% (active)
18,c1ccc(C2CCC(N3CCC(N4CCN(c5ccccc5)CC4)CC3)CC2)cc1 (stereo not given),34% (inactive)
19,CCn1ccc2c3c(N)nc(N)nc3ccc21,2% (inactive)
20,Cc1ccc2c(Cl)c(C(=O)N3CC(C)OC(C)C3)sc2c1 (stereo not given),98% (active)

# Assay: HepG2 cytotoxicity, primary screen, cytotoxicity control for P. falciparum antimalarial project, cell-based, ATP luminescence (AID 2303);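 also: 0% = DMSO wells and 100% = digitonin-killed cells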
# Details: HepG2 viability, 24-48 h, at 10 µM, stronger effect = higher value
row,SMILES,inhibition
1,O=C1C(=Cc2cc(Cc3ccccc3)ccc2O)SC(=S)N1Cc1ccccc1,16% (inactive)
2,CN(Cc1ccc(NC(=O)CCC2CCN(C(=O)/C=C/c3ccc(Cl)c(Cl)c3)CC2)cc1)C1CCOCC1,10% (inactive)
3,CC(C)(C)NCC(O)COc1ccc(Cl)cc1C1=NNC(=O)CC1 (stereo not given),6% (inactive)
4,CCc1nc2c(cnn2CC)c(NC2CCOCC2)c1CNC(=O)c1ccoc1C,6% (inactive)
5,CN1CCCC1CCNCc1ccc(-c2ccc(CNCCc3ccccc3)cn2)cc1 (stereo not given),25% (inactive)
6,COc1ccc([N+](=O)[O-])cc1N(Cc1ccccc1-c1ccccc1)S(=O)(=O)c1ccc(C(F)(F)F)cc1,3% (inactive)
7,Cc1cc(Br)cnc1CCCCN=C1NC(=O)CN1C,63% (active)
8,CS(=O)(=O)Nc1ccc2c(C3CCN(CCC4CCN(C(=O)/C=C/c5ccc(Cl)c(Cl)c5)CC4)CC3)c[nH]c2c1,35% (inactive)
9,O=C(NC1CC1)c1ccc(Cn2c(SCc3cccc([N+](=O)[O-])c3)nc3ccccc3c2=O)cc1,12% (inactive)
10,CN1CCN(c2ccc3nc(-c4ccc5nc(-c6ccc(O)cc6)[nH]c5c4)[nH]c3c2)CC1,-11% (inactive)
11,Cc1nc(-c2cccc(Nc3nccc(NCC(O)c4cccc(F)c4)n3)c2)cs1 (stereo not given),39% (inactive)
12,Cc1ccc(C2(C)CN(CCCOc3cccc(-c4ccc(C(=O)NC(C)C)cc4)c3)CCO2)cc1 (stereo not given),15% (inactive)
13,COc1cc2c(cc1OC)CC(NCCCCCCNCCc1ccc(Cl)cc1)CC2 (stereo not given),50% (active)
14,CCOc1ccc(N2CCN(CCCCNC(=O)c3ccc(NC(=O)c4ccc(Cl)cc4)cc3)CC2)c(OCC)c1,36% (inactive)
15,CC(C)CCN(Cc1cncn1Cc1cccc(C(F)(F)F)c1)C(=O)c1cncc(-c2ccccc2)c1,15% (inactive)
16,CCC1N=C(N)N=C(N)N1OCCCOc1c(Cl)cc(Cl)cc1Cl (stereo not given),67% (active)
17,COc1cc(NC(=O)c2sc(-c3ccc(Cl)cc3)cc2NC(=O)c2ccncc2)ccc1OCCN1CCCC1,100% (active)
18,COc1ccc(-c2cccc(NC(=O)c3cccc(C#N)c3)c2)cc1CN1CCNCC1,27% (inactive)
19,O=C(Nc1ccccc1)c1cnc[nH]1,-7% (inactive)
20,CC(C)NC[C@@H](O)[C@H](Cc1ccccc1)NC(=O)c1cc2c3c(c1)c(C(C)C)cn3CCS(=O)(=O)N2C,5% (inactive)

row,SMILES,inhibition
1,CNc1ccc(CNCc2ccc(-c3ccc(-c4nc5ccc(F)cc5[nH]4)cc3)cc2)cc1,38% (inactive)
2,CN(C)c1ccc(N2C(N)=NC(N)=NC23CCCC3)cc1,1% (inactive)
3,Cc1cc(-c2cnc(N)c(-c3ccc(N4CCN(C)CC4)nc3)c2)cc(C)c1O,-12% (inactive)
4,CCCCCCCN(Cc1ccc(OC(C)(C)C(=O)OCC)cc1)C(=O)Nc1ccccc1OC(F)(F)F,-2% (inactive)
5,Cc1cccc2[nH]c(-c3ccc(-c4ccc(CN5CCN(CCO)CC5)cc4)cc3)nc12,20% (inactive)
6,Cc1cccc2[nH]c(-c3ccc(-c4ccc(CN5CCN(c6ccc(C#N)cn6)CC5)cc4)s3)nc12,10% (inactive)
7,Cc1cccc2[nH]c(-c3ccc(-c4cccc(NC(=O)c5cncn5C)c4)s3)nc12,13% (inactive)
8,c1ccc(COc2ccnc(NCCCOc3cccc(CN4CCCCC4)c3)c2)cc1,22% (inactive)
9,CCc1sc(-c2ccc(C(C)(C)C)cc2)nc1C(=O)NCCCN1CCCC1=O,0% (inactive)
10,COc1cccc(-c2ccc(NC(=O)C3CCCN(Cc4cccc(OC)c4O)C3)cc2)c1 (stereo not given),13% (inactive)
11,COc1ccc(C2CC(c3ccccc3O)=NN2C(=O)c2ccco2)cc1OC (stereo not given),11% (inactive)
12,CC(C)=C(C(=O)OCc1ccccc1)N1C(=O)[C@@H](NC(c2ccccc2)(c2ccccc2)c2ccccc2)[C@H]1[S@@](=O)CC(=O)OC(C)(C)C,-2% (inactive)
13,CC(C)CNC(=O)c1cncc(-c2cccc(CNC3Cc4ccccc4C3)c2)c1,4% (inactive)
14,O=C(/C=C/c1ccc(Cl)c(Cl)c1)NCCCCCN1CCC(NC(=O)Nc2ccc(F)cc2F)CC1,14% (inactive)
15,C[C@@H]1CN(c2ccc3occ(C(=O)Nc4ccc(-c5ccncc5)c(Cl)c4)c3c2)C[C@H](C)N1C,14% (inactive)
16,CCNc1cc(C(=O)N[C@@H](Cc2ccccc2)[C@H](O)CN[C@H]2C[C@@H]3CC[C@H]2C3)cc(N2CCCCS2(=O)=O)c1,-4% (inactive)
17,Cc1ccc2c(c1)nc(N)n2C[C@H](O)c1ccccc1,-3% (inactive)
18,c1ccc(C2CCC(N3CCC(N4CCN(c5ccccc5)CC4)CC3)CC2)cc1 (stereo not given),6% (inactive)
19,CCn1ccc2c3c(N)nc(N)nc3ccc21,61% (active)
20,Cc1ccc2c(Cl)c(C(=O)N3CC(C)OC(C)C3)sc2c1 (stereo not given),4% (inactive)
